Laboratory results as given in PubChem BioAssay AID488933 (Broad Institute, 2010).
Potency and affinity values are given separately. Calls of active or inactive are those of the source.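 How the source made its calls: active means compounds lowering the cell viability signal, with fitted half-maximal dose at most ten times the top valid dose; inconclusive means flat partial drop of 30 to 70 percent, or poor fit; inactive means flat near zero, weak potency, or rising signal.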

Assay: mammalian cell toxicity, NIH-3T3 fibroblasts, dose response, cytotoxicity control for reversing antifungal drug resistance, Alamar Blue, dry powder, set 3 (AID 488933)
Conditions: NIH-3T3 viability with fluconazole, 48 h; series mostly up to 26 µM

Compound | outcome
O=C(c1ccccc1Cl)N1CCN(c2ccccn2)CC1 | inactive
c1ccc(N2CCNCC2)nc1 | inactive
O=C(c1cccc(Cl)c1)N1CCN(c2ccccn2)CC1 | inactive
Cc1ccc(C(=O)N2CCN(c3ccccn3)CC2)cc1 | inactive
Cc1cccc(N2CCN(C(=O)c3ccc(Cl)cc3)CC2)n1 | inactive
O=C(c1ccc(Cl)cc1)N1CCN(c2cnccn2)CC1 | inactive
COc1ccc(C(=O)N2CCN(c3ccccn3)CC2)cc1 | inactive
O=C(c1ccc(Cl)cc1)N1CCN(c2cccc(C(F)(F)F)n2)CC1 | inactive
Cc1ccc(N2CCN(C(=O)c3ccc(Cl)cc3)CC2)nn1 | inactive
Cn1ccnc1N1CCN(C(=O)c2ccc(Cl)cc2)CC1 | inactive
CCCCC(=O)N1CCN(c2ccccn2)CC1 | inactive
O=C(c1ccc(F)cc1)N1CCN(c2ccccn2)CC1 | inactive
COCCC(=O)N1CCN(c2ccccn2)CC1 | inactive
Cc1ccc(N2CCN(C(=O)c3ccc(Cl)cc3)CC2)nc1 | inactive
O=C(c1ccc(Cl)cc1)N1CCN(c2ccc(C(F)(F)F)cn2)CC1 | inactive
O=C(c1ccc(Cl)cc1)N1CCN(c2nc3ccccc3o2)CC1 | inactive
N#Cc1ccc(C(=O)N2CCN(c3ccccn3)CC2)cc1 | inactive
O=C(c1ccc(Cl)cc1)N1CCN(c2ncccc2C(F)(F)F)CC1 | inactive
CC(C)C(=O)N1CCN(c2ccccn2)CC1 | inactive
Cc1ccnc(N2CCN(C(=O)c3ccc(Cl)cc3)CC2)c1 | inactive
O=C(c1ccc(Cl)cc1)N1CCN(c2nccs2)CC1 | inactive
O=C(c1ccc(Cl)cc1)N1CCN(c2nc3ccccc3s2)CC1 | inactive
O=C(c1ccc(Cl)cc1)N1CCN(c2ncccn2)CC1 | inactive
N#Cc1cccnc1N1CCN(C(=O)c2ccc(Cl)cc2)CC1 | inactive
CC(C)C(=O)N1CCN(c2ccnc3cc(Cl)ccc23)CC1 | inactive
O=C(C1CCCCC1)N1CCN(c2ccccn2)CC1 | inactive
COc1cccnc1N1CCN(C(=O)c2ccc(Cl)cc2)CC1 | inactive
